This is a sample that favours compounds with a hit; in the whole collection about 0.64% have one here.
WNV protease inh = inhibitors of WNV NS2B-NS3 protease, primary screen, biochemical, fluorogenic substrate; fluorogenic substrate Ex360/Em465; hits give low values; z-score (test concentration not listed); 0.18% of 65,000 active; Genome polyprotein (West Nile virus), P06935; in the data active means z-score below about -3
Target sequence (P06935 1371-1501 limits assumed): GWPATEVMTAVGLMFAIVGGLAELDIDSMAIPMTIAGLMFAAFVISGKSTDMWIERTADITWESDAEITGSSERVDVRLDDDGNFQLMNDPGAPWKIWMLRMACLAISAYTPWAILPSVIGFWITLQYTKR
Target sequence (P06935 1502-1679 limits assumed): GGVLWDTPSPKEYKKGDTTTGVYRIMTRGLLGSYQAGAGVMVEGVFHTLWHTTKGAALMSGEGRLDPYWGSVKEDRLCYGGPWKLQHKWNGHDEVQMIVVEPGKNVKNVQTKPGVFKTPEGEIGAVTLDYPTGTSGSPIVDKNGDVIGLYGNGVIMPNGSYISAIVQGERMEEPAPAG
SK-BR-3 tox 24h = SK-BR-3 proliferation inhibitors, primary screen, cell-based, human, 24 h | viability, % at 10 µM | 0.47% of 41,000 active | SK-BR-3 viability, CellTiter-Glo ATP luminescence; hits give low values;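 active means viability at or below the median of all test compounds minus 3 SD, in both replicates if run twice, cut at about 45% in these data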
mHtt clearance = clearance of mutant huntingtin inclusions, primary screen, imaging, HeLa Exon1htt(103Q)mCFP, confocal imaging. inhibition, % at 1.5 µM. 0.42% of 47,000 active. aggregate imaging; zero = plate's median compound well. AID 853, 2007;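 active means inhibition of aggregate fluorescence above about 70%, also judged a hit by eye on the cell image, limit read from the data, passing the limit was not always enough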;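 further: cells exposed to compound for three days before fixation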
A number is an active result.

Screening COCCN(CCOC)S(=O)(=O)c1ccc(C(=O)Nc2nnc(C)o2)cc1 returned WNV protease inh inactive and SK-BR-3 tox 24h 19.
For CC(C)CCN(C)C1CCN(S(=O)(=O)c2cccc(C(F)(F)F)c2)CC1 the results were WNV protease inh inactive.
`Cc1ccc(-c2noc(C3CCCN(C(=O)c4c(F)cccc4F)C3)n2)cc1` (centres undefined) gave WNV protease inh inactive and SK-BR-3 tox 24h 28.1.
For O=C(CCc1ccccc1)Nc1nc2n(n1)C(c1ccccc1)CC(=O)N2 (centres undefined) the results were WNV protease inh inactive, SK-BR-3 tox 24h inactive and mHtt clearance inactive.
Cc1cnc(C(=O)OCC(=O)c2csc(N3CCCCC3)n2)cn1 was read as WNV protease inh inactive and mHtt clearance inactive.
For CCOC(=O)CSc1nnc(-c2ccco2)n1-c1ccccc1 the results were WNV protease inh inactive and mHtt clearance inactive.
Screening Nc1ccc(C(O)(C(F)(F)F)C(F)(F)F)cc1 returned mHtt clearance inactive.
For CCOC(=O)c1[nH]c2ccccc2c1NC(=O)COC the results were WNV protease inh inactive and mHtt clearance inactive.
For CC1=C(C(=O)OCc2ccc3c(c2)OCO3)C(c2ccccc2)NC(=O)N1 (centres undefined) the results were WNV protease inh inactive, SK-BR-3 tox 24h inactive and mHtt clearance 74.
For N=c1n(CCN2CCCC2)c2ccccc2n1CC(O)c1ccco1 (centres undefined) the results were WNV protease inh inactive and SK-BR-3 tox 24h inactive.
Screening Cc1cc(NC(=O)CSc2nc(-c3cccs3)cc(C(F)(F)F)n2)no1 returned WNV protease inh inactive and SK-BR-3 tox 24h inactive.
Screening O=C(NCC1CCCO1)c1ccc(S(=O)(=O)N2CCC(c3nc4ccc(Cl)cc4[nH]3)CC2)cc1 (centres undefined) returned mHtt clearance inactive.
For Cc1ccc(CCNC(=O)C2CCCN(S(=O)(=O)c3cnc[nH]3)C2)cc1 (centres undefined) the results were WNV protease inh inactive and mHtt clearance 70.
For CCN(CC)CCCN1C(=O)C(=O)/C(=C(/O)c2ccc3c(c2)CC(C)O3)C1c1ccncc1 (centres undefined) the results were WNV protease inh inactive and SK-BR-3 tox 24h inactive.
`CCCOP(=O)(c1ccc(N(C)C)cc1)C(O)c1ccncc1` (centres undefined) gave WNV protease inh inactive and SK-BR-3 tox 24h inactive.
O=C(NCC(c1ccc(F)cc1)N1CCOCC1)c1ccc(Br)o1 (centres undefined) was read as WNV protease inh inactive and SK-BR-3 tox 24h inactive.
For CCOc1nnc(C)c2c(C)n(-c3ccc(Cl)cc3)nc12 the results were mHtt clearance 74.
`O=C(NCCc1ccc(Cl)cc1)C1CCCN(S(=O)(=O)c2cnc[nH]2)C1` (centres undefined) gave WNV protease inh inactive.
CCOc1ccc(/C(O)=C2/C(=O)C(=O)N(CCCn3ccnc3)C2c2cccs2)cc1Cl (centres undefined) was read as WNV protease inh inactive, SK-BR-3 tox 24h inactive and mHtt clearance inactive.
For COc1ccc(NC(=O)c2cc(-c3ccc(OC)c(OC)c3)on2)cc1OC the results were WNV protease inh inactive, SK-BR-3 tox 24h inactive and mHtt clearance inactive.
For CCOc1ccc(-c2nc(N)ncc2Oc2cccc(OC)c2)c(O)c1 the results were mHtt clearance inactive.
For O=C(NCc1ccco1)c1ccc(=O)[nH]n1 the results were WNV protease inh inactive, SK-BR-3 tox 24h inactive and mHtt clearance 72.0.
`CCCCCCCCCOC(=O)C(CC(=O)O)N1CCOCC1` (centres undefined) gave mHtt clearance inactive.
CC1=C(C(=O)OCc2ccccc2)C(c2ccc(N3CCOCC3)cc2)NC(=O)N1 (centres undefined) was read as WNV protease inh inactive, SK-BR-3 tox 24h inactive and mHtt clearance inactive.
For O=C(c1ccc(Br)o1)N(Cc1ccccc1)c1ccccn1 the results were WNV protease inh inactive and SK-BR-3 tox 24h inactive.
For COc1ccc(OC)c(NC(=O)C2C3CC4OC(=O)C2C4C3)c1 (centres undefined) the results were WNV protease inh inactive and SK-BR-3 tox 24h inactive.
For COCc1nnc(NC(=O)c2ccc(S(=O)(=O)N(C)C3CCCCC3)cc2)o1 the results were WNV protease inh inactive, SK-BR-3 tox 24h 27 and mHtt clearance inactive.
Screening COc1cc(NC(=O)c2ccco2)c(OC)cc1NC(=O)CSc1nnc(-c2cccs2)n1C returned WNV protease inh inactive, SK-BR-3 tox 24h 42.1 and mHtt clearance inactive.
`COc1ccccc1OCc1ccc(C(=O)NCC2CCCO2)o1` (centres undefined) gave mHtt clearance inactive.
For CN1CCN(C2=CC(=O)OC23CCCCC3)CC1 the results were mHtt clearance inactive.
Screening CCN(Cc1ccccc1)S(=O)(=O)c1ccc(C(=O)Nc2nnc(C3CC3)o2)cc1 returned WNV protease inh inactive.
CCN(CC)CCNC(=O)c1ccc(N)cc1 was read as WNV protease inh -3.18 and SK-BR-3 tox 24h inactive.
Screening CCOC(=O)c1sc(C)c2c1NC(C)(c1cccs1)NC2=O (centres undefined) returned WNV protease inh inactive and SK-BR-3 tox 24h inactive.
For Cc1cc(NC(=O)c2oc3ccccc3c2C)ccc1-n1cnnn1 the results were WNV protease inh -5.5 and SK-BR-3 tox 24h inactive.
For COc1ccc(CCNC(=O)CSc2nnc(-c3ccc(F)cc3)o2)cc1OC the results were WNV protease inh -6.1, SK-BR-3 tox 24h inactive and mHtt clearance inactive.
COc1cccc(C(C(=O)NCc2ccco2)N(Cc2ccco2)C(=O)Cn2nnc3ccccc32)c1 (centres undefined) was read as mHtt clearance 80.0.
Screening C=CCSc1nnc2c(n1)OC(c1c(C)[nH]n(-c3ccccc3)c1=O)Nc1ccccc1-2 (centres undefined) returned mHtt clearance inactive.
COC(=O)c1ccccc1NC(=O)CSCC(=O)Nc1ccccc1 was read as mHtt clearance inactive.
COc1cccc(-n2c(SCC(=O)NCCC3=CCCCC3)nc3n[nH]c(C)c3c2=N)c1 was read as WNV protease inh inactive, SK-BR-3 tox 24h inactive and mHtt clearance inactive.
Cn1cc(Br)c(C(=O)N2CCN(c3cccc(Cl)c3)CC2)n1 was read as mHtt clearance inactive.
For O=C1C=C(c2ccccc2)OC(=O)C1C(=O)c1ccccc1 (centres undefined) the results were mHtt clearance inactive.
`CSc1nnnn1-c1ccc(C(=O)OCC(=O)N2CCOCC2)cc1` gave WNV protease inh inactive and SK-BR-3 tox 24h inactive.
For CC(C)OC(=O)N(C)c1ccc(C(O)(C(F)(F)F)C(F)(F)F)cc1 the results were mHtt clearance 75.7.
`CCN1CCN(Cc2nc3c(c(=O)n(C)c(=O)n3C)n2C(C)C(C)=O)CC1` (centres undefined) gave WNV protease inh inactive and SK-BR-3 tox 24h inactive.
`Cc1nnc(NC(=O)c2ccc(S(=O)(=O)N(C)Cc3ccccc3)cc2)o1` gave WNV protease inh inactive, SK-BR-3 tox 24h 31 and mHtt clearance inactive.
Screening CCCCn1ccnc1C(=O)c1ccc(S(=O)(=O)N(CCOC)CCOC)cc1 returned WNV protease inh inactive, SK-BR-3 tox 24h inactive and mHtt clearance inactive.
NS(=O)(=O)c1ccc(NC(=O)CSC2=NC(=O)C(c3ccccc3)C(=O)N2)cc1 (centres undefined) was read as WNV protease inh inactive and mHtt clearance inactive.
